This passage reports outcome and AC50 results from PubChem BioAssay (EPA / NIEHS).

Activity calls are given as the source filed them. How the source made its calls: active means hit-call score of the fitted dose curve at least 0.9, where 1 is the maximum; inactive means score below 0.9.

The AC50 is the concentration at which the activity in the assay is half-maximal.

Chain of Cellular tumor antigen p53 (Homo sapiens) (P04637 whole entry, looked up): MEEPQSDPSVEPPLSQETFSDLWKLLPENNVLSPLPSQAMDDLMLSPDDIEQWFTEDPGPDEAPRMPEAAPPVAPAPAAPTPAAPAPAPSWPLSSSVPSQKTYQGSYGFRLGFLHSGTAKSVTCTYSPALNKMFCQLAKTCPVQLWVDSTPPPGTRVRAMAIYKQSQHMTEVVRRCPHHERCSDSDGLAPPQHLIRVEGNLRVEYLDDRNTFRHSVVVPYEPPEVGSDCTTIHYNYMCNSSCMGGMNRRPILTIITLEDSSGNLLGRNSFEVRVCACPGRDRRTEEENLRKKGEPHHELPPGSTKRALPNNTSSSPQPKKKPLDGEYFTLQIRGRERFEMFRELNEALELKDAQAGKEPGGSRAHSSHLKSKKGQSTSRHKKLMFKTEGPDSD

Read-out in the first test: Thyroid Hormone Responsive (THRSP), THRSP (gene 7069)
As to the kind of experiment: LTEA_HepaRG_THRSP: Life Technologies and Expression Analysis (LTEA) Assay for Thyroid Hormone Responsive (THRSP) using HepaRG (AID 2283536). The settings on record: mRNA level, 48 h; actives raise or lower the signal. Summed up: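 Cell model: human HepaRG, approx. 100,000 cells/well, 0.5% DMSO vehicle. Exposure lasts 48 h; phenobarbital 1 mM serves as induction positive control. Gene expression is measured by qRT-PCR against three endogenous control genes.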
On to `Clc1ccc(C(Cl)(Cl)Cl)cc1`, for which the call was inactive.

On to `CCCCCCCCCc1ccc(O)cc1`, for which the result was inactive.

Turning to `NS(=O)(=O)C(F)(F)C(F)(F)C(F)(F)C(F)(F)C(F)(F)C(F)(F)C(F)(F)C(F)(F)F`, the half-maximal activity concentration (AC50) was 7.4 µM (active).

Turning to `CC(C)(O)C(=O)Nc1ccc([N+](=O)[O-])c(C(F)(F)F)c1`, the compound was classed as inactive.

With `O=C(O)C(F)(F)C(F)(F)C(F)(F)C(F)(F)C(F)(F)F`, the compound was called inactive.

Consider `O=S(=O)(O)C(F)(F)C(F)(F)C(F)(F)C(F)(F)F`, for which the result was inactive.

For the compound `ClC1=C(Cl)[C@]2(Cl)[C@@H]3[C@H]4C[C@H]([C@@H]5O[C@H]45)[C@@H]3[C@@]1(Cl)C2(Cl)Cl`, the AC50 is 93 µM (active).

Take `Cc1cc2c3c(c1)C(c1ccccc1)=N[C@@H](NC(=O)c1ccncc1)C(=O)N3CC2`: the concentration at half-maximal activity (AC50) was 22.7 µM (active).

With `N#Cc1ccc(N(CC(N)=O)CC(F)(F)F)cc1C(F)(F)F`, the half-maximal activity concentration (AC50) was 0.103 µM (active).

On to `Cc1ccc(O)c(C)c1`, for which the compound was classed as inactive.

As for `CCCN(CCC)N=O`, the compound was called inactive.

With `CN(C)c1nc(=O)n(C2CCCCC2)c(=O)n1C`, the compound was classed as inactive.

Turning to `COS(=O)(=O)OC`, the call was inactive.

Consider `CCCCCCOC(=O)c1ccccc1C(=O)OCCCCCC`, for which the compound was called inactive.

As to `O=C(O)C(F)(F)C(F)(F)C(F)(F)C(F)(F)C(F)(F)C(F)(F)C(F)(F)C(F)(F)C(F)(F)F`, the half-maximal activity concentration (AC50) is 15.6 µM (active).

As for `CO/C=C(/C(=O)OC)c1ccccc1COc1cccc(C(F)(F)F)n1`, the AC50 is 7.31 µM (active).

Regarding `O=NN(c1ccccc1)c1ccccc1`, the compound was called inactive.

`CCC(C)(CC)c1cc(NC(=O)c2c(OC)cccc2OC)on1`: the concentration at half-maximal activity (AC50) is 41.2 µM (active).

`CC#Cc1cc(C)nc(Nc2ccccc2)n1`: the AC50 was 6.1 µM (active).

Turning to `C[C@]12CCC(=O)C=C1CC[C@@H]1[C@@H]2CC[C@@]2(C)[C@H]1CC[C@]2(C)O`, the AC50 is 0.81 µM (active).

Regarding `ClC1=C(Cl)[C@]2(Cl)[C@@H]3[C@@H]4C[C@@H]([C@H]5O[C@@H]45)[C@@H]3[C@@]1(Cl)C2(Cl)Cl`, the half-maximal activity concentration (AC50) was 50 µM (active).

On to `CCOP(=S)(OCC)SCSC(C)(C)C`, for which the compound was called inactive.

For the compound `CCC(=O)O[C@H]1CC[C@H]2[C@@H]3CCC4=CC(=O)CC[C@]4(C)[C@H]3CC[C@]12C`, the result was inactive.

On to `CC(c1ccc(O)cc1)(c1ccc(O)cc1)c1ccc(O)cc1`, for which the half-maximal activity concentration (AC50) was 23.9 µM (active).

For `CCNc1nc(NC(C)C)nc(SC)n1`, the outcome was inactive.

Regarding `O=C(N[C@H]1CN2CCC1CC2)c1cc2ccoc2cn1`, the result was inactive.

Regarding `O=S(=O)(O)C(F)(F)C(F)(F)C(F)(F)C(F)(F)C(F)(F)C(F)(F)F`, the result was inactive.

For the compound `COc1ccc(O)c(C(C)(C)C)c1`, the compound was classed as inactive.

Consider `Cc1ccccc1[N+](=O)[O-]`, for which the call was inactive.

In the case of `CCOC(=O)C(O)(c1ccc(Cl)cc1)c1ccc(Cl)cc1`, the call was inactive.

On to `Oc1ccc(Cl)cc1Cl`, for which the outcome was inactive.

Read-out in a further test: Cellular tumor antigen p53 (Homo sapiens) (UniProt P04637)
In words: LTEA_HepaRG_TP53: Life Technologies and Expression Analysis (LTEA) Assay for Tumor Protein P53 (TP53) using HepaRG (AID 2283537). Conditions: mRNA level, 48 h; actives raise or lower the signal. The method, boiled down:
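Read-out is TP53 transcript level by microfluidic qRT-PCR, normalised to three housekeeping genes and fitted bidirectionally against DMSO. Human HepaRG cells received compounds for 48 h, highest concentration 100 uM.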
Consider `Clc1ccc(C(Cl)(Cl)Cl)cc1`, for which the call was inactive.

Take `CCCCCCCCCc1ccc(O)cc1`: the compound was called inactive.

`NS(=O)(=O)C(F)(F)C(F)(F)C(F)(F)C(F)(F)C(F)(F)C(F)(F)C(F)(F)C(F)(F)F`: the AC50 is 50 µM (active).

As to `CC(C)(O)C(=O)Nc1ccc([N+](=O)[O-])c(C(F)(F)F)c1`, the AC50 was 0.0309 µM (active).

In the case of `O=C(O)C(F)(F)C(F)(F)C(F)(F)C(F)(F)C(F)(F)F`, the result was inactive.

Consider `O=S(=O)(O)C(F)(F)C(F)(F)C(F)(F)C(F)(F)F`, for which the call was inactive.

Regarding `ClC1=C(Cl)[C@]2(Cl)[C@@H]3[C@H]4C[C@H]([C@@H]5O[C@H]45)[C@@H]3[C@@]1(Cl)C2(Cl)Cl`, the compound was called inactive.

On to `Cc1cc2c3c(c1)C(c1ccccc1)=N[C@@H](NC(=O)c1ccncc1)C(=O)N3CC2`, for which the AC50 was 50 µM (active).

Turning to `N#Cc1ccc(N(CC(N)=O)CC(F)(F)F)cc1C(F)(F)F`, the outcome was inactive.

As to `Cc1ccc(O)c(C)c1`, the call was inactive.

`CCCN(CCC)N=O`: the compound was called inactive.

Turning to `COS(=O)(=O)OC`, the compound was called inactive.

Take `CCCCCCOC(=O)c1ccccc1C(=O)OCCCCCC`: the result was inactive.

`CO/C=C(/C(=O)OC)c1ccccc1COc1cccc(C(F)(F)F)n1`: the AC50 was 10.1 µM (active).

Consider `O=NN(c1ccccc1)c1ccccc1`, for which the compound was classed as inactive.

For the compound `CC#Cc1cc(C)nc(Nc2ccccc2)n1`, the result was inactive.

For `C[C@]12CCC(=O)C=C1CC[C@@H]1[C@@H]2CC[C@@]2(C)[C@H]1CC[C@]2(C)O`, the result was inactive.

`ClC1=C(Cl)[C@]2(Cl)[C@@H]3[C@@H]4C[C@@H]([C@H]5O[C@@H]45)[C@@H]3[C@@]1(Cl)C2(Cl)Cl`: the call was inactive.

For the compound `CCOP(=S)(OCC)SCSC(C)(C)C`, the compound was classed as inactive.

In the case of `CCC(=O)O[C@H]1CC[C@H]2[C@@H]3CCC4=CC(=O)CC[C@]4(C)[C@H]3CC[C@]12C`, the result was inactive.

For the compound `CC(c1ccc(O)cc1)(c1ccc(O)cc1)c1ccc(O)cc1`, the AC50 is 93.9 µM (active).

As to `O=C(N[C@H]1CN2CCC1CC2)c1cc2ccoc2cn1`, the result was inactive.

Turning to `O=S(=O)(O)C(F)(F)C(F)(F)C(F)(F)C(F)(F)C(F)(F)C(F)(F)F`, the result was inactive.

As for `COc1ccc(O)c(C(C)(C)C)c1`, the result was inactive.

In the case of `Cc1ccccc1[N+](=O)[O-]`, the compound was called inactive.

As for `CCOC(=O)C(O)(c1ccc(Cl)cc1)c1ccc(Cl)cc1`, the call was inactive.

With `Oc1ccc(Cl)cc1Cl`, the call was inactive.
